From PubChem BioAssay
CYP2C19 inhib: blocks human cytochrome P450 2C19 | 21% of 96,000 active | inhibition, % at 5 µM | CYP2C19 Supersomes, luciferin-H EGE luminescence, 30 min;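 active means CYP2C19 inhibition above a set limit at 5 µM in the primary screen, cut at about 50% in these data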;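 further: plate controls were negative control wells for no effect and 2.5 mM tranylcypromine positive control for full effect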
Target sequence (P33261 whole entry, looked up): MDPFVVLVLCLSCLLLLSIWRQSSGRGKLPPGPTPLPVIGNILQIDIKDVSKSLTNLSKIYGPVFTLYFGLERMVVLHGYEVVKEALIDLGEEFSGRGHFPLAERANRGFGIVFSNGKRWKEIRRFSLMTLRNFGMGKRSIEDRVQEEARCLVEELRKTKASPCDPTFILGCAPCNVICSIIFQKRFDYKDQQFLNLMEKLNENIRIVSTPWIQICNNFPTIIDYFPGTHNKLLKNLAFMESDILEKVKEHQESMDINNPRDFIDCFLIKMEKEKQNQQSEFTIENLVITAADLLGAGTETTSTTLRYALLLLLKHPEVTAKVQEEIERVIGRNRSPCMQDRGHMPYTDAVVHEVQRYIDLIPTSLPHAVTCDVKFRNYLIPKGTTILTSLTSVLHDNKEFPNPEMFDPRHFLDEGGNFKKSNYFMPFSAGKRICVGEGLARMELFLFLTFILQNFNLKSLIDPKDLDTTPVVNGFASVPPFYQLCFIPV
F-actin modifier: modifiers of cytoskeleton assembly; HUVEC TNFa F-actin phalloidin imaging, high content; inhibition, % at 2 µM; 0.18% of 91,000 active; AID 836;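 active means inhibition above the batch mean plus 3 SD and confirmed as a hit by visual image inspection, cut at about 30% in these data, passing the limit was not always enough; inconclusive means above the inhibition threshold but rejected on visual inspection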
E-sel TNF inh: blocks E-selectin expression induced by TNF alpha | HUVEC TNFa-induced E-selectin immunofluorescence, high content | inhibition, % at 2 µM | 0.71% of 120,000 active;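 active means inhibition above the batch mean plus 3 SD, and confirmed as a hit on visual image review, cut at about 43% in these data; inconclusive means passes the inhibition cutoff but fails visual image review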;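 further: 0% = TNF-stimulated DMSO wells and 100% = unstimulated control wells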
CYP2C9 activ: activators of human CYP2C9 | P11712 | recombinant CYP2C9, luciferin-H conversion, luminescence; active compounds read high; factor 1 = untreated enzyme, 0 = blocked | activation factor at 5 µM | 1.4% of 96,000 active;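 active means activation factor of 2 or more for CYP2C9 at a 5 µM dose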;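 further: 0 = sulfaphenazole-blocked wells and 1 = vehicle-only wells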
CYP2C19 activ: cytochrome P450 2C19 (human) activation. 96,000 tested, under 10 active. recombinant CYP2C19, luciferin-H EGE luminescence; active compounds read high; 0 = fully inhibited enzyme, 1 = untreated enzyme. activation factor at 5 µM. P33261;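 active means activation factor of at least 2 at 5 µM in the primary screen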;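 further: 0 = wells with 2.5 mM tranylcypromine and 1 = vehicle-only wells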
CYP2C9 inhib: blocks human cytochrome P450 2C9. inhibition, % at 5 µM. AID 777. P11712. 20% of 96,000 active. CYP2C9 Supersomes, luciferin-H conversion, luminescence;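 active means blocking of liver enzyme CYP2C9 beyond about 50% at 5 µM, limit read from the data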
* = called active by the depositor; ? = inconclusive; · = no result given. This is a sample that favours compounds with a hit; in the whole collection about 22% have one here.

SMILES	CYP2C19 inhib	F-actin modifier	E-sel TNF inh	CYP2C9 activ	CYP2C19 activ	CYP2C9 inhib
COc1ccc2c(c1)CCCC21NC(=O)N(CC(N)=O)C1=O (stereo not drawn)	-0.2	16.3	·	1	1	-3.9
CC1CCCN(C(=O)C(C)Sc2nc(-c3ccccc3)cc(C(F)(F)F)n2)C1 (stereo not drawn)	71.3*	-2.3	·	0.4	0.3	60.2*
O=S(=O)(Nc1ccc(N2CCCCC2)cc1)c1cccs1	98.2*	12.2	15.9	0	0	100.4*
COc1ccc(NS(=O)(=O)c2cccc(NC(=O)NCCCl)c2)cc1	·	·	6.6	·	·	·
O=C(NCCOc1ccccc1)c1ccc2c(c1)OCO2	86.4*	·	·	0.4	0.1	59.1*
Cc1ccc(C)c(Oc2nnnn2-c2ccccc2)c1	92.8*	·	-29.7	0.6	0.1	42.8
Cc1onc(-c2ccccc2Cl)c1C(=O)OCC(=O)c1ccc2c(c1)OCCO2	55.1*	-0.6	-5.8	0.5	0.4	46.9
CCOc1ccccc1NC(=O)N1CCC(C(=O)c2ccc(F)cc2)CC1	83.1*	15.8	-11.6	2.5*	0.2	-152.8
CN1C(=O)c2ccccc2Sc2ccc(NC(=O)NC3CC3)cc21	-4.8	-10.1	-15.0	0.7	1	30.9
Cc1ccc(S(=O)(=O)N(CC(=O)N2CCCC2)C2CCCCC2)cc1	·	4.4	-8.6	·	·	·
COc1ccccc1N1CCN(c2nc3ccccn3c(=O)c2C=O)CC1	70.9*	8.9	-28.4	1.3	0.3	-30.1
COc1cc(/C=N/Nc2ccc3ccccc3c2)ccc1OC(=O)c1ccco1	·	·	-5.9	·	·	·
COC(=O)CCn1[nH]c(=O)c2ccccc2c1=O	·	·	56.5	·	·	·
CCc1cccc(CC)c1NC(=O)CN1CCN(c2ccccc2)CC1	65.6*	-14.7	6.2	0.2	0.3	82.8*
Cc1cc(C)c(C#N)c(SCc2ccc(C#N)cc2)n1	16.4	6.1	-11.7	1.1	0.8	-7.1
COc1cc2c(cc1NC(=O)CN1CCN(S(=O)(=O)c3ccccc3F)CC1)oc1ccccc12	17.5	-11.7	-0.6	0.7	0.8	29.3
O=C(OCc1nnc(-c2ccccc2)o1)C1=COCCO1	50.7*	8.9	5.1	1	0.5	-0.7
Cc1sc2ncnc(N3CCN(C(=O)c4ccco4)CC3)c2c1C	·	·	-4.4	·	·	·
O=C(NCCCn1ccnc1)c1cc(C2CC2)on1	85.1*	·	-8.8	0.4	0.1	58.9*
O=C(NN1CCCCC1)c1ccccc1	·	·	8.4	·	·	·
CCN1C(=O)/C(=C\c2ccco2)C(C(=O)OC)=C1C	22.9	-7.4	20.9	0.6	0.8	35.2
Cn1c(SCc2ccccc2F)nc2cccnc21	63.4*	-5.4	-11.4	0.8	0.4	24.7
CN1C(=O)C(C(=O)NC(C)(C)C)C2c3ccccc3OC13CCCCC23 (stereo not drawn)	57.9*	?	25.5	0.4	0.4	60.5*
COc1cc(CO)cc(Br)c1OCC(=O)N1CCCCC1	23.2	·	-53.0	2.2*	0.8	-117.9
O=C(CCC1CCCN(Cc2cccc3c2OCO3)C1)NCc1ccc(F)c(F)c1 (stereo not drawn)	·	·	-7.8	·	·	·
SMILES	CYP2C19 inhib	F-actin modifier	E-sel TNF inh	CYP2C9 activ	CYP2C19 activ	CYP2C9 inhib
Cc1nc2ncnn2c(N2CCN(c3cccc(C(F)(F)F)c3)CC2)c1C	64.2*	0.7	-9.9	0.6	0.4	43.7
Cc1ccc(C)c(-n2c(Cc3cccs3)n[nH]c2=S)c1	·	·	11.9	·	·	·
CCOC(=O)C(C)Oc1nc(Oc2ccccc2)nc(N(C)C)n1 (stereo not drawn)	57.1*	-5.8	·	0.7	0.4	29.6
CC1=C(C(=O)NCc2ccco2)C2(CCC(C)CC2)OC1=O (stereo not drawn)	12.6	-26.0	·	1	0.9	1.2
Cc1cc(C)nc(NC(=O)C(c2ccccc2)c2ccccc2)c1	·	·	8.9	·	·	·
COc1ccc(Cn2c(SCc3ccc(C)cc3)nc3cc(OC)c(OC)cc3c2=N)cc1Cl	-4.5	-17.8	·	0.3	1	69.0*
COc1ccc(/C=C/C(=O)NCc2cn(C)nc2C)cc1COc1ccc(Br)cc1	67.1*	-1.4	-25.9	0.4	0.3	60.5*
Cc1ccccc1N1CCN(c2ncnc3scc(-c4cccs4)c23)CC1	27.9	-32.3	14.8	0.5	0.7	48.4
CC1=C2C(CCS2(=O)=O)CC2(C1)C(=O)OC(C)(C)OC2=O (stereo not drawn)	81.9*	28.7	5.2	1	0.2	2.6
CC12CC(NC(=O)N1c1cccc(C(=O)N3CCN(c4ccccn4)CC3)c1)c1ccccc1O2 (stereo not drawn)	44.3	-4.8	11.2	0.4	0.6	63.3*
O=C(CC(=O)N/N=C\c1c(Cl)cccc1Cl)NCc1ccccc1	86.2*	-10.5	14.3	0.6	0.1	40.8
O=C(CN1CCOCC1)NCCNC(=O)CN1CCOCC1	-12.7	8.8	-1.4	1.2	1.1	-16.0
O=S(=O)(c1ccc(S(=O)(=O)N2CCN(Cc3ccccc3)CC2)cc1)N1CCOCC1	-3.2	-19.5	8.7	0.9	1	6.3
CCOC(=O)N1CCN(C(=O)c2ccccc2NC(C)=O)CC1	·	·	-12.7	·	·	·
Cc1cc(C)n(S(=O)(=O)c2cc(C(=O)O)c(Cl)cc2Cl)n1	11.2	-3.4	10.0	0.8	0.9	22.4
COc1ccc(N2CCN(C(=O)CN(c3ccc(Br)cc3)S(C)(=O)=O)CC2)cc1	47.8	-7.1	5.5	0.7	0.5	29.4
O=C(NCc1ccco1)c1cc(S(=O)(=O)N2CCCc3ccccc32)ccc1Cl	80.9*	-7.1	-7.5	0.6	0.2	39.7
CC(=O)N(c1ccc(Cl)cc1)c1c[nH]c2ccccc12	91.8*	-46.8	·	0.3	0.1	69.6*
COc1nnnc2c1sc1nc(N3CCOCC3)c3c(c12)CC(C)(C)OC3	7.8	·	·	0.9	0.9	12.7
Cc1ccc(NC2=NC(c3ccc(C)cc3)n3c(nc(C)cc3=O)N2)cc1 (stereo not drawn)	71.0*	-15.9	·	0.5	0.3	50.2*
COc1ccc(CC(NC(C)=O)C(=O)NC2CCN(c3nc(C)cc(C)c3C#N)CC2)c(OC)c1 (stereo not drawn)	85.7*	·	16.9	0.4	0.1	55.3*
Fc1ccc(Br)cc1C1C=C(c2ccc(Br)s2)Nc2ncnn21 (stereo not drawn)	95.9*	·	-51.1	0.5	0	46.0
CCC(C)OC(=O)C1=C(C)OC23OC(N)=C(C#N)C12C(=O)c1ccccc13 (stereo not drawn)	·	-15.7	-1.8	·	·	·
Oc1c(Br)cc(Cl)cc1C=Nc1ccccc1Br	·	·	-18.9	·	·	·
CN=C1SC(CC(=O)Nc2c(C)cccc2C)C(=O)N1/N=C/c1cccs1 (stereo not drawn)	·	·	37.5	·	·	·
O=C(NC1c2ccccc2-c2ccccc21)N1CCCCC1	26.8	-15.2	33.5	1	0.7	3.7
COc1cc(/C=C2\SC(c3ccc(C)cc3)=NC2=O)ccc1O	36.7	-3.7	-44.5	0.9	0.6	12.8
CCN(Cc1cc2ccccc2[nH]c1=O)C(=O)c1cccnc1	3.6	57.1	·	1	1	2.6
